Screens as filed in PubChem.
Many of the other results were omitted from the sample, so hits are more common in it than they were.
PKM2 inhibitor = qHTS Assay for Inhibitors of Human Muscle isoform 2 Pyruvate Kinase; hit rate 0.058% among 260,000; AID 1634, 2009; purified PKM2, ATP generation, Kinase-Glo luminescence; Potency, µM (doses to about 57.5 µM), usual class: inhibitors; Pyruvate kinase PKM (Homo sapiens), P14618; active = well fitted inhibition curve with a large enough effect; note: nearly all actives have a fitted effect of over 60% in size
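Coupled luciferase luminescence (Kinase-Glo) detects ATP generated from 0.1 mM ADP and 0.5 mM PEP in imidazole buffer pH 7.2 with KCl, MgCl2; 1 h at room temperature. Enzyme at intermediate activity; normalized to uninhibited and no-enzyme controls.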
A number is an active result; n = inactive; [ ] = dose if it differs, or a comment.

SMILES | PKM2 inhibitor
CCOc1ccc(-c2ccc(SC)nn2)cc1 | 3.16µM
CN1C(=O)c2cccc3c(S(=O)(=O)Nc4ccccc4F)ccc1c23 | n
COc1cccc(/C=N/NC(=O)c2cc3c(OC)cccc3[nH]2)c1O | n
COc1ccc(CCN2CC(C(=O)N(C)Cc3c(C)n[nH]c3C)CCC2=O)cc1 (configuration not stated) | n
CCC12CC3CC(C1)CC(C(=O)NNC(N)=O)(C3)C2 | n
Cc1c(C(=O)OCc2ccccc2)nnn1-c1nonc1N | n
Cn1c(/C=C/c2ccccc2)nc2ccccc21 | 12.6µM
CCO[C@H]1OC(C(=O)NC2CC2)=C[C@@H](c2csc3ccccc23)[C@@H]1CCCO | n
c1ccc2nc(-c3nc4ccccc4o3)ccc2c1 | 18µM
Nc1cc2c(cc1O)CCCC2 | n
Cc1ccc(C(=O)O/N=C(\N)c2nonc2N)cc1 | 12.6µM
Cn1c(=O)c2c(SCC(=O)Nc3nccs3)nc(C3CC3)nc2n(C)c1=O | n
COCC(=O)OCC(=O)Nc1ccc(Cl)cc1[N+](=O)[O-] | n
O=S(=O)(Nc1nc2ccc(Cl)cc2s1)c1cccs1 | n
Cc1c(C(=O)Nc2cccc(N(C)S(C)(=O)=O)c2)cccc1[N+](=O)[O-] | n
CC(=O)Nc1ccc(-n2nnnc2SCC(=O)Nc2cccc(NC(=O)c3ccco3)c2)cc1 | n
CCN(CC)S(=O)(=O)c1ccc(OC)c(NC(=O)c2cc(C)on2)c1 | n
COc1ccc(S(=O)(=O)N2CCN=C2SCc2cccnc2)cc1 | n
Cc1ccc(C(=O)OCn2ncc(Cl)c(Cl)c2=O)cc1 | n
COc1ccc2[nH]c(=O)c(-c3noc(-c4ccccc4)n3)cc2c1 | n
Cc1ccc(N=Cc2c(C)[nH]n(-c3nc4ccccc4[nH]3)c2=O)cc1 | 10µM
CCCCN=C1NN=C(c2ccc(C)c(C)c2)CS1 | n
COc1cccc(-c2nnc(SCC(=O)Nc3cc(C)on3)o2)c1 | n
COc1ccccc1S(=O)(=O)N1CCN(S(=O)(=O)c2ccccc2C#N)CC1 | n
COc1cc2c(cc1OC)N1C(=O)CC(OCC(=O)O)C3C4CC5(CCN5C(=O)C4=O)C2C31 (configuration not stated) | n
SMILES | PKM2 inhibitor
CCN(CC)CCn1c(C)nc2ccccc21 | n
CN(C1CCCCC1)S(=O)(=O)c1ccc(-c2ccccn2)s1 | n
COc1cccc(CNC(=O)N2CCN(S(=O)(=O)c3ccc(C)cc3)CC2)c1 | n
Cc1ccc(-c2nc3c(c(=O)[nH]c(=O)n3Cc3ccccc3)n2C)o1 | n
N/C(=N/OC(=O)c1ccccc1F)c1nonc1N | 15.8µM
COc1cccc(NC(=O)CSc2ccccn2)c1 | n
C#CC(C)(C)NC(=O)c1ccc(-c2ccccc2F)cc1 | n
COc1cccc(Cn2nc(C(=O)O)c3ccccc3c2=O)c1 | n
CCN(Cc1ccncc1)Cc1c(O)ccc2cc(Br)ccc12 | n
COc1ccc(NC(=O)c2cc(-c3ccc(C)o3)nc3ccccc23)cc1OC | n
COc1ccccc1-c1nc(-c2ccccn2)no1 | 7.9µM
Cc1ccc(-c2ccc(SCC(=O)Nc3cc(C)on3)nn2)cc1 | n
c1cc2c(cc1C1=NNC(=NC3CC3)SC1)OCCO2 | 14.1µM
O=C(NCc1cccs1)c1cc2ccccc2o1 | n
O=C(O)c1cc(N2CCOCC2)nc2ccccc12 | n
Cc1ccc(NS(=O)(=O)c2cc3c4c(cccc4c2)C(=O)NC3=O)cc1C | n
Cc1ccc(S(=O)(=O)Nc2ccccc2CNC2CCCCC2)cc1 | n
COc1ccc(C2CC(c3ccc4ccccc4c3OC(C)=O)=NN2C(C)=O)cc1 (configuration not stated) | n
COc1ccc2nc(C)cc(Nc3ccc(C)cc3)c2c1 | n
COc1ccc(-c2cc3nc(C)n(N)c(=O)c3s2)cc1 | 3.98µM
COc1ccc(-c2cc3nc(C)cc(N)n3n2)cc1 | 14.1µM
COc1cc2cc(C)c(SCC(=O)N3CCN(C(=O)c4ccco4)CC3)nc2cc1OC | n
CC(C)(C)C(=O)/C(=C/c1ccncc1)n1cncn1 | n
C=CCN1CCc2c(cc(O)c(O)c2Cl)C(c2cccc(C)c2)C1 (configuration not stated) | n
Oc1ccc(-c2nc3ccc4ccccc4c3c3c2CCC3)cc1O | n
COc1ccc(S(=O)(=O)N(C)c2ccc(C(=O)NCc3ccco3)cc2)cc1 | n
O=C(NCc1cccs1)C1CCN(S(=O)(=O)c2ccccc2F)CC1 | n
c1ccc(C2=NNC(=NC3CC3)SC2)cc1 | 14.1µM
Cc1cccc(NC(=O)COc2ccc(/C=C\c3[nH]c(=O)[nH]c(=O)c3[N+](=O)[O-])cc2)c1 | n
